Laboratory results taken from PubChem BioAssay AID1532 (PCMD, 2009).
Screen size: about 110,000 compounds; about 420 (0.38%) were called active. This is one part of a sample in which actives are shown more often than they occur. No stated cut-off is given here; in the data, active means inhibition above about 30% (passing the limit was not always enough); inconclusive means no clear call, values can overlap the other calls.

System: RmlC (dTDP-4-dehydrorhamnose 3,5-epimerase) and RmlD (dTDP-4-dehydrorhamnose reductase), coupled enzyme assay
Assay: RmlC and RmlD coupled enzyme inhibitors, primary screen, biochemical, 384-well, compound mixtures, retest (AID 1532)
Conditions: 384-well mixture HTS, at 5.5 µM, stronger effect = higher value
[1] = measured here: mean retest inhibition

In the case of `CC(C)(C)OC(=O)NCCCC1=CC2=CC(=O)C(C)(OC(=O)c3ccco3)C(=O)C2=CO1` (stereo unspecified), the inhibition is reported as -13.3% (inactive).

`O=c1c(-c2ccccc2)coc2cc(O)ccc12` was tested, and the inhibition was 44.3% (inactive) and the inhibition [1] was 18%.

In the case of `COC(=O)COc1ccc2oc(=O)cc(C)c2c1`, the inhibition is reported as 10.6% (inactive).

With `COc1ccc(CNC(=O)c2cc3c(=O)n4ccccc4nc3n(CC3CCCO3)c2=N)cc1` (stereo unspecified) the inhibition was -12.4% (inactive).

`COc1ccc(COCCN2CCN(S(=O)(=O)c3ccccc3)CCC2=O)cc1` was tested, and the inhibition was 2.31% (inactive).

With `C#CCOCCOCCOCCNc1nc(N2CCN(C(=O)[C@H](Cc3ccc(O)cc3)n3cc(C(N)CC(C)C)nn3)CC2)nc(N2CCN(C(=O)[C@H](CCC(=O)O)n3cc(C(N)[C@H](C)CC)nn3)CC2)n1` (stereo partly specified) the inhibition was 7.73% (inactive).

In the case of `CCOC(=O)c1cccc(NC(=O)c2ccc(F)cc2F)c1`, the inhibition is reported as -9.66% (inactive).

`CN1CCCc2cc(C#N)c(=O)[nH]c21` was tested, and the inhibition was 48.2% (active) and the inhibition [1] was 113%.

In the case of `COC(C[C@@H]1O[C@@H]1C(=O)[C@@H](C)OCc1ccccc1)OC`, the inhibition is reported as 13.7% (inactive).

With `CCC1(CC)C(=O)C2=C3C1[C@H](C(=O)OC)C=C(C(=O)OC)C[C@H]3[C@H]1C(=O)N(Cc3ccccc3)C(=O)[C@H]1[C@H]2C` (stereo partly specified) the inhibition was -0.95% (inactive).

With `COc1ccc(C#Cc2c(-c3ccc(OC)cc3)oc3ccc(-c4ccc5c(c4)OCO5)cc23)cc1` the inhibition [1] was 110%.

`C[C@@H]1NC(=O)c2cc([N+](=O)[O-])cc(F)c2NCCC[C@@H](C(N)=O)NC(=O)[C@H](CC(N)=O)NC1=O` was tested, and the inhibition was 5.67% (inactive).

For `CC(=O)N[C@H]1[C@H]([C@H](O)[C@H](O)CO)OC(C(=O)O)=C[C@@H]1O`, the inhibition was 1.59% (inactive).

`COc1ccc(-c2cc3ccc(OCc4nn[nH]n4)cc3oc2=O)cc1` was tested, and the inhibition was 94.2% (inactive) and the inhibition [1] was 82.7%.

With `C=C1CCN([C@@H](Cc2ccccc2)C(=O)N2CCOCC2)S(=O)(=O)c2ccccc21` the inhibition was -7.13% (inactive).

In the case of `Cc1nc(-c2ccccc2)sc1C1(C)CC(c2cccnc2)=NO1` (stereo unspecified), the inhibition is reported as 1.85% (inactive).

`CN(C(=O)C1CCOC1)c1nnc(-c2cccnc2)s1` (stereo unspecified) was tested, and the inhibition was -5.38% (inactive).

In the case of `Cc1c(NC(=O)c2coc(=O)c(Br)c2)c(=O)n(-c2ccccc2)n1C`, the inhibition is reported as 75.6% (active) and the inhibition [1] is reported as 104%.

With `COC(=O)Nc1c(C)n(C)n(-c2ccccc2)c1=O` the inhibition was 3.72% (inactive).

In the case of `CCOC(=O)C[C@H]1c2ccc(C(F)(F)F)cc2S(=O)(=O)N1c1ccccc1`, the inhibition is reported as -16.1% (inactive).

In the case of `CCCC(=O)Nc1cccc(-c2cn3ccsc3n2)c1`, the inhibition is reported as 3.46% (inactive).

In the case of `COc1ccc(CNC(=O)C2(CC3CC(c4ccccc4)=NO3)CCN(C(=O)c3cccc(O)c3)CC2)cc1` (stereo unspecified), the inhibition is reported as -4.7% (inactive).

For `NC(=O)C1=C[C@H](c2csc3ccccc23)C[C@H](OCc2ccc(CO)cc2)O1`, the inhibition was -63% (inactive).

In the case of `COC(=O)COc1cccc2c(=O)n(CC(=O)NCCc3ccc(OC)c(OC)c3)ccc12`, the inhibition is reported as 9.94% (inactive).

With `Cc1nc(C(=O)Nc2ccc(Cl)cc2)sc1C1(C)CC(c2ccccc2)=NO1` (stereo unspecified) the inhibition was 7.11% (inactive).

With `c1ccc(-c2cn3cccnc3n2)cc1` the inhibition was 70% (active) and the inhibition [1] was 81.6%.
